Source: PubChem BioAssay (National Center for Advancing Translational Sciences (NCATS))
Rows were chosen to be rich in hits. Some 19% of all compounds tested hit in one or more screens of this group.
HT1080-NT tox: kills 2HG-producing HT-1080-NT fibrosarcoma cells. HT-1080-NT fibrosarcoma viability, CellTiter-Glo ATP luminescence, 48 h. hit rate 1.6% among 360,000. Potency, µM (series often up to 46.1 µM), without a hit: at the top dose activity, negative = less viability, most hits filed as cytotoxic. AID 686970;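 note: NT is the 2HG producing partner of a matched IDH1 knockdown line; potency is the fitted concentration of half-maximal effect; 0% = DMSO-treated cells and -100% = media-only wells without cells; nearly all actives have a fitted effect of over 55% in size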
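Luminescent CellTiter-Glo readout after 48 hours of compound exposure at 37 degrees C defined viability of HT-1080-NT cells. Activity was normalized to DMSO wells and cell-free media wells; concentration-response curves were fitted and assigned curve classes.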
TDP1 cell CPT: growth inhibition of DT40 Tdp1-/-;hTDP1 cells with camptothecin (screen for TDP1 inhibitors); Potency, µM (top dose mostly 46.2 µM), for the others: at the top dose activity change, negative = growth inhibition, usual class: inhibitors; chicken DT40 Tdp1-/-;hTDP1 cells + 20 nM CPT, ATP luminescence, 48 h; hit rate 12% among 420,000; AID 686979; note: potency is the fitted concentration of half-maximal effect; nearly all actives have a fitted effect of over 55% in size
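Chicken DT40 Tdp1-/- cells stably complemented with human TDP1 were seeded at 400 cells/well in medium containing 20 nM camptothecin, exposed to pin-transferred compounds, and grown at 37 °C for at least 48 hr. Viability was read as ATP luminescence.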
DT40 TDP1 no CPT: qHTS for Inhibitors of human tyrosyl-DNA phosphodiesterase 1 (TDP1): qHTS in cells in absence of CPT | DT40 Tdp1-/- hTDP1 cells, no CPT, ATP luminescence, 48 h | Potency, µM (highest dose often 46.2 µM), inactives show at the top dose activity change, negative = growth inhibition, hits mostly inhibitors | hit rate 15% among 420,000; note: potency is the fitted concentration of half-maximal effect; nearly all actives have a fitted effect of over 55% in size
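Seeded 400 DT40-hTDP1 cells/well (vehicle DMSO, no 20 nM CPT); pinned compounds; ≥48 hr at 37 °C; CellTiter-Glo luminescence as viability measure.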
HT1080 IDH1KD tx: toxicity to HT-1080 IDH1 knockdown cells (counter line). Potency, µM (doses to about 46.1 µM), inactives show at the highest dose activity, negative = toxicity, actives largely listed as cytotoxic. hit rate 2% among 360,000. HT-1080 IDH1 knockdown viability, ATP luminescence, 48 h;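 note: potency is the fitted concentration of half-maximal effect; 0% = DMSO wells and -100% = cell-free medium wells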
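CellTiter-Glo luminescence after 48 h compound exposure at 37 degrees C of IDH1-knockdown HT-1080 cells in 5% FBS RPMI. %Activity scaled between DMSO wells and cell-free media wells, with curves fitted and assigned curve classes.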
IL-1B inflam inh: blocks inflammasome-driven IL-1 beta release; activity change, % at 57.5 µM; AID 743279; THP-1 LPS/ATP IL-1B secretion, AlphaLISA, 16 h; stronger effect = lower value; hit rate 4.7% among 360,000; in the data active = activity change below about -50%; inconclusive = mostly about -30% to -49%
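THP-1 cells pretreated 1 hr with compounds (up to 57.5 uM final), then stimulated with LPS (250 ng/mL final) plus ATP (1.25 mM final); secreted IL-1B measured by AlphaLISA after 16 hr, decreased signal indicating inhibition.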
The depositor's hits bear a star; i = inactive; u = inconclusive; x = no result given; ! = a repeat was not active; [ ] = remark or other dose. Unless noted, calls come from the whole dose curve; as a rule, active = well fitted curve in the direction sought with a large enough effect; inconclusive = small, poorly fitted or top-dose-only effect, or another doubt; inactive = no such curve, though single readings can be large; an effect the other way counts as inactive or inconclusive. Unless noted, % is set by controls: 0 for no effect and ±100 for the full control effect.

SMILES	HT1080-NT tox	TDP1 cell CPT	DT40 TDP1 no CPT	HT1080 IDH1KD tx	IL-1B inflam inh
CCOc1ccc2nc(-c3ccccc3)[nH]c2c1	8.2µM*	9.2µM*	21µM*	9.2µM*	-3
COc1cc(-c2nnc(SCc3cc(=O)oc4cc(O)c(O)cc34)o2)cc(OC)c1OC	-3%	-1%	-13%	u	72
O=S(=O)(c1ccccc1)N1CCN(C(c2ccccc2)c2ccc(OC(F)(F)F)cc2)CC1 (stereo unspecified)	-7%	u	u	-4%	4
Cc1nc2cnc(Oc3cccc(Cl)c3)nc2n(CCc2ccccc2)c1=O	x	-18%	u	x	x
CN(C)CCOc1ccc(-c2c(-c3ccccc3)sc3ccccc23)cc1	u	10µM*	6.5µM*	u	u
CCN(CC)CCSc1nnc2c3cc(C)ccc3n(Cc3ccccc3)c2n1	16µM*	u	21µM*	23µM*	-67*
CCCNC(=O)c1onc(CSc2ccc(F)c(F)c2)c1C(=O)NCCC	7%	15µM*	u	2%	1
COc1ccccc1N1CCN(CC(O)COc2ccc3c(c2)CCC3)CC1 (stereo unspecified)	-27%	16µM*	u	u	-64*
COCc1ccc(C(=O)N2CCCC(N(C)CCc3ccccc3)C2)s1 (stereo unspecified)	-5%	u	u	1%	5
CC(OC(=O)c1cc(S(=O)(=O)N(C)C)ccc1N1CCCC1)C(=O)NCc1ccccc1 (stereo unspecified)	4%	6%	-36%	7%	12
C[C@H]1CN([C@@H](C)CO)C(=O)CCCn2nncc2CO[C@H]1CN(C)C(=O)c1cc(-c2ccccc2)on1	-11%	-6%	-5%	-9%	-1
CN(C)S(=O)(=O)c1ccc(C(=O)OCc2nnc(-c3ccccc3)o2)cc1	16%	9%	-6%	4%	6
COc1ccc(CNC(=O)[C@H](C)N2C(=O)N3CCc4c([nH]c5ccccc45)[C@@]3(C)C2=O)cc1OC	-7%	2.6µM*	4.1µM*	-1%	25
C[C@@H]1C[C@H]2[C@@H]3CCC4=CC(=O)C=C[C@]4(C)[C@@]3(F)[C@@H](O)C[C@]2(C)[C@@]1(O)C(=O)COC(=O)c1cccc(S(=O)(=O)O)c1	x	-2%	-15%	x	x
O=C(c1ccccc1F)N1CCC2CC1c1cc(-c3ccc4c(c3)OCO4)ccc12 (stereo unspecified)	u	u	21µM*	u	18
Cn1nnc2c(NCc3ccccc3)ncnc21	x	2%	-6%	x	x
CC(NC(=O)c1cccnc1)c1nnc2n1CCN(Cc1ccc(-c3ccccc3)cc1)CC2 (stereo unspecified)	x	19%[9.04 µM]	-18%	x	x
Cc1[nH]n(-c2ccccc2)c(=S)c1C=NCCCN=Cc1c(C)[nH]n(-c2ccccc2)c1=S	-3%	u	-17%	-13%	-97*
O=C1CC(c2cccc(Cl)c2)c2cc3c(cc2N1)CCC3 (stereo unspecified)	7.1µM*	4.6µM*	2.9µM*	u	37
CCS(=O)(=O)c1ccc(C=NNc2nc3ccccc3o2)cc1	2%	u	23µM*	12%	-25
O=C(CSc1nnnn1C1CC1)N1CCN(c2cccc(Cl)c2)CC1	-13%	u	u	-2%	-19
O=C(Cc1ccccc1)Nc1nc(-c2cccc([N+](=O)[O-])c2)cs1	25%	-19%	u	23%	-14
COc1nccc(C(F)(F)F)c1C(=O)Nc1ccc(Cl)cc1	4%	1%	u	-1%	-5
C=Cc1ccc(COc2ccc3oc(-c4ccccc4)c(C(=O)OCC)c3c2)cc1	x	-18%	-5%	x	x
O=C(COC(=O)c1ccccc1)Nc1ncc([N+](=O)[O-])s1	1%	-2%	u	1%	-4
SMILES	HT1080-NT tox	TDP1 cell CPT	DT40 TDP1 no CPT	HT1080 IDH1KD tx	IL-1B inflam inh
COc1ccccc1N1CCN(C2CCN(S(=O)(=O)c3ccc(C)cc3)CC2)CC1	-19%	-29%	u	-9%	-6
O=C(/C=C\c1ccco1)NC(=S)Nc1ccccc1O	u	18µM*	u	u	-10
CCn1c(/C=C/N(C)c2ccccc2)[n+](CC)c2ccc(Cl)cc21	7.1µM*	0.58µM*	1.3µM*	-23%	-98*
C=CCNCCCOc1ccc(Cl)cc1C(C)(C)C	-7%	u	u	u	-85*
COc1ccc(C(=O)CC(Nc2ccc([N+](=O)[O-])cc2)c2ccc(Cl)cc2)cc1 (stereo unspecified)	u	u	18µM*	10µM*	-53*
C=CSc1sc(Cl)c(N2CCOCC2)c1[N+](=O)[O-]	u	0%	u	u	-105*
CC(=O)NC1=NN(C(C)=O)C(c2ccc(C)cc2)S1 (stereo unspecified)	10%	-20%	-16%	8%	2
O=C(CN1C(=O)NC2(CCCC2)C1=O)Nc1cc(Cl)ccc1Oc1ccccc1	-10%	u	u	-1%	-27
CC(=O)c1cc(-c2ccccc2)n(CCC(=O)NC(C)(C)C)c1C	9%	1%	-20%	1%	58
COc1ccc(NC(=O)C(c2ccc(OC)cc2)n2c(=O)c(-c3ccco3)nc3ccccc32)cc1 (stereo unspecified)	-14%	u	u	-22%	-9
COc1cc(C(=O)N/N=C/c2ccc(OC)c(CN3CCN(c4ccc(F)cc4)CC3)c2)ccc1O	-20%	u	u	-15%	-7
CSc1ncccc1C(=O)NC1CC(C)(C)Cc2c1cnn2-c1ccccc1C (stereo unspecified)	0%	23µM*	u	16%	-2
O=[N+]([O-])c1ccccc1CSc1ccccn1	8%	-11%	2%	21%	-63*
CCc1ccccc1NC(=O)NCc1ccc2c(c1)CCN2C(=O)c1ccccc1	x	u	23µM*	x	x
Oc1c(Cl)cc(Oc2cc(Cl)c(O)c(CN3CCOCC3)c2)cc1CN1CCOCC1	-16%	2%	u	-15%	-15
COc1cc(OC)cc(N(C(=O)CNC(=O)c2cccs2)C(C(=O)NCC2CCCO2)c2ccc(OC)c(OC)c2)c1 (stereo unspecified)	5%	11%	2%	3%	40
